JMJD2A Tudor: JMJD2A Tudor domain (human) inhibition. O75164. AlphaScreen JMJD2A-Tudor / H3K4me3 peptide binding. Potency, µM (top dose mostly 114 µM), for inactives: top-dose activity change, negative = inhibition, most hits filed as inhibitors. hit rate 4.4% among 390,000; also: % is scaled to controls: 0 for no effect and ±100 for the full control effect; nearly all actives have a fitted effect of over 50% in size
G9a inh: G9a (human) methyltransferase inhibition; G9a H3K9 monomethylation, AlphaScreen, 2 h; Potency, µM (doses to about 102 µM), for inactives: at the top dose activity, negative = inhibition, most hits filed as inhibitors; hit rate 8.8% among 350,000; AID 504332; also: % is scaled to controls: 0 for no effect and ±100 for the full control effect; nearly all actives have a fitted effect of over 75% in size
Target sequence (Q96KQ7 913-1193 limits assumed): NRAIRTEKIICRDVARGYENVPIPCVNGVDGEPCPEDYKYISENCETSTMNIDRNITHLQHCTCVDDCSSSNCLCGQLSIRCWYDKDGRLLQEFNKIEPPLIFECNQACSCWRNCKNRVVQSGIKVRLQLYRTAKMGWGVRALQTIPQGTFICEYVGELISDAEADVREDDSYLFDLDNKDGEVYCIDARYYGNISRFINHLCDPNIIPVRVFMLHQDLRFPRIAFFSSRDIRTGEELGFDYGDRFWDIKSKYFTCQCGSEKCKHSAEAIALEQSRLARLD
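Methyltransferase reactions run at room temperature for 2 h (20 nM enzyme, 500 nM biotin-H3K9 peptide, 20 uM SAM) after a 15 min compound preincubation; product detected by AlphaScreen beads and anti-H3K9me1 antibody.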
L3MBTL1 inh: blocks human L3MBTL1; AlphaScreen L3MBTL1–H3K9me1 peptide binding; hit rate 0.66% among 230,000; Potency, µM (series often up to 57.1 µM), without a hit: top-dose activity, negative = inhibition, usual class: inhibitors; AID 485360; Q9Y468; also: % is scaled to controls: 0 for no effect and ±100 for the full control effect; nearly all actives have a fitted effect of over 60% in size
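L3MBTL1 50 nM + b-AHA-H3(1-15)K9me1 75 nM, 30 min RT; compound added, 30 min RT; streptavidin donor/Ni-chelate acceptor beads 10 ug/mL each final, 30 min RT dark; AlphaScreen read.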
Sfp PPTase inh: blocks B. subtilis Sfp PPTase activity. Q9F4F7. Biochemical Sfp PPTase activity, qHTS. Potency, µM, inactives show largest response in the series, negative = inhibition, usual class: inhibitors. hit rate 3.5% among 310,000. AID 1490;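 also: the enzyme is Sfp with the accession as filed and its product quenches rhodamine fluorescence; 0% = enzyme reaction without inhibitor and -100% = no enzyme wells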
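Fluorescence-quenching assay with 15 nM Sfp, 5 uM rhodamine-CoA and 12.5 uM BHQ-2-labelled ybbR peptide in pH 7.6 Hepes/MgCl2 buffer. Enzyme was pre-incubated with compound for 15 min at room temperature. Rate was taken from the 30-min fluorescence change (525/598 nm).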
HP1b chromo inh: inhibitors of HP1-beta chromodomain binding to methylated histone tails. P83916. AlphaScreen HP1-beta / biotin-H3K9me3 peptide binding. Potency, µM (doses to about 114 µM), for the others: at the top dose activity change, negative = inhibition, usual class: inhibitors. hit rate 0.56% among 390,000. AID 540317; also: nearly all actives have a fitted effect of over 70% in size
Target sequence (P83916 whole entry, looked up): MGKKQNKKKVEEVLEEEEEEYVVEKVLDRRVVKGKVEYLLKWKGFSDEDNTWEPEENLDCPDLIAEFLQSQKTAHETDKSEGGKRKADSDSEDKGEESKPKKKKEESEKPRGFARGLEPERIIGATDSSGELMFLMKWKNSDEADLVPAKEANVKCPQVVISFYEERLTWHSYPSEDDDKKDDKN
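HP1-beta protein (50 nM final) preincubated 30 min at room temperature with biotinylated H3(1-18)K9me3 peptide (50 nM) in PBS pH 7.4, 0.01% Tween-20, then compound added for 30 min. AlphaScreen streptavidin donor/nickel chelate acceptor beads (10 ug/mL final), 30 min dark, luminescence read.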
BAZ2B inh: BAZ2B (human) inhibition. AlphaScreen BAZ2B-H3K14Ac peptide displacement. Potency, µM (series often up to 114 µM), without a hit: at the highest dose activity change, negative = inhibition, most hits filed as inhibitors. hit rate 4.4% among 360,000. AID 504333; also: % is scaled to controls: 0 for no effect and ±100 for the full control effect; nearly all actives have a fitted effect of over 60% in size
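Complex of BAZ2B and biotin-H3K14Ac (50 nM apiece) forms over 30 min at RT, then faces library compounds up to 110 uM for another 30 min; AlphaScreen beads added, 20 min dark incubation, luminescence read.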
The depositor's hits bear a star; ? = inconclusive; nt = not tested or not shown; [ ] = dose if it differs, or a comment. In the library only some 12% were active in any assay of this set; here they are far more common. Calls follow the shape of the dose curve; as a rule, active = well fitted curve in the direction sought with a large enough effect; inconclusive = small, poorly fitted or top-dose-only effect, or another doubt; inactive = no such curve, though single readings can be large; an effect the other way counts as inactive or inconclusive. Potency is read from the fitted curve at half-maximal effect.

SMILES | JMJD2A Tudor | G9a inh | L3MBTL1 inh | Sfp PPTase inh | HP1b chromo inh | BAZ2B inh
COC(=O)c1ccc(OCC2c3cc(OC)c(OC)cc3CCN2C(=O)c2ccco2)cc1 (stereo not drawn) | ? | 50µM* | -10% | 6% | -15% | ?
Cc1c(C(=O)O)cccc1-n1c(C)cc(/C=C(/C#N)C(=O)NCc2ccccc2)c1C | -16% | 50µM* | ? | 8% | 17% | 56µM*
O=C(c1cccc(F)c1)N1CCC[C@@]2(CCN(c3ccccc3)C2)C1 | nt | 6%[12.7 µM] | nt | -9% | nt | nt
COc1ccc(-c2csc(N(CCCN3CCOCC3)C(=O)c3ccco3)n2)cc1 | 100µM* | 2%[59 µM] | -12% | -22% | ? | ?
Cc1ccc(C(=O)N2C(=O)C(c3ccccc3)Oc3ccccc32)cc1 (stereo not drawn) | 42% | 218% | 29% | 12% | 118% | 25%
CCCN(C(=O)c1ccccc1Cc1ccccc1)C1CCS(=O)(=O)C1 (stereo not drawn) | -4% | -28% | 2% | nt | 20% | -12%
O=C(CCN1C(=O)/C(=C/c2ccc(F)cc2)SC1=S)NCCc1cnc[nH]1 | ? | 28µM* | nt | -13% | -25% | 18µM*
CCN(CC)CCNC(=O)c1sc2nc3n(c(=O)c2c1C)CCCCC3 | -12% | 1%[59 µM] | nt | nt | 39% | 12%
O=C(CSc1ccc2nnc(-c3ccncc3)n2n1)Nc1ccc2c(c1)OCCO2 | -6% | -2% | nt | 10% | 22% | 1%
Cc1ccccc1CNC(=O)C(=O)NCC1CCCN1S(=O)(=O)c1cccs1 (stereo not drawn) | -22% | -5%[12.7 µM] | -7% | nt | 13% | 5%
COc1ccc(NC(=O)CNc2ccc(C#N)cc2)cc1 | -8% | 50µM* | nt | 10% | 27% | -15%
O=C(/C=C/c1ccco1)Nc1ccc(N2CCCC2)cc1 | -30% | 0.89µM* | -13% | 1% | -13% | -33%
COc1ccc(NC2=CC(=O)CC(c3ccc(C)cc3)C2)c(OC)c1 (stereo not drawn) | 79µM* | nt | nt | nt | -16% | nt
O=C(NC1CCSc2ccccc21)c1ccc(F)c(S(=O)(=O)N2CCOCC2)c1 (stereo not drawn) | -9% | nt | nt | 50µM* | 4% | 17%
COc1ccc(CC(=O)Nc2cccc(S(=O)(=O)N3CCOCC3)c2)cc1OC | -7% | -9%[59 µM] | -1% | nt | 43% | -6%
COc1cc(C(=O)N2CCN(C)C(C)C2)ccc1OC1CCN(C(C)=O)CC1 (stereo not drawn) | 10% | -38% | nt | 8% | 35% | -3%
CCN(Cc1ccccc1)C1CCN(Cc2ccc(SC)cc2)CC1 | 2.5µM* | ? | nt | 32µM* | ? | 50µM*
N=c1n(-c2ccccc2)c(O)cc(=O)n1-c1ccccc1 | -30% | 6%[0.0925 µM] | 2% | 5% | 20% | -1%
O=C(O)c1ccccc1C(=O)NNc1cccc(Cl)n1 | -6% | 45µM* | -1% | -15% | 20% | -21%
COc1cc(OC)c2c(-c3ccccc3)cc(=O)oc2c1C(CC(=O)N1CCN(c2ccccc2)CC1)c1ccc2c(c1)OCO2 (stereo not drawn) | nt | -49%[59 µM] | nt | 1% | nt | ?
COc1ccc(C2C3=C(N=CN(CCN4CCOCC4)C3N)Oc3ccccc32)cc1OC (stereo not drawn) | -18% | nt | nt | nt | nt | nt
CN(CCOc1ccc(Cl)cc1)CC(O)c1ccccc1 (stereo not drawn) | 1.1µM* | 3.5µM* | nt | -19% | 71µM* | 20µM*
C=CC[N+]1([C@H]2C[C@H]3[C@@H]4CC[C@H]5C[C@H](O)[C@@H](N6CCOCC6)C[C@]5(C)[C@H]4CC[C@]3(C)[C@H]2OC(C)=O)CCCC1 | nt | -25%[12.7 µM] | nt | -3% | nt | nt
CN(CCOc1ccccc1)CC(O)COCc1ccccc1F (stereo not drawn) | ? | 10µM* | nt | 0% | ? | 71µM*
Cc1nc(CC(=O)N/N=C/c2ccc(OCC(=O)O)cc2)cs1 | -28% | 42%[59 µM] | nt | -23% | 74% | ?

Bioassay records from PubChem.
